High-throughput results from PubChem.
Pf growth 48h: Primary qHTS for delayed death inhibitors of the malarial parasite plastid, 48 hour incubation; P. falciparum luciferase growth in erythrocytes, 48 h; Potency, µM (highest dose often 28.7 µM), for inactives: at the highest dose activity change, negative = inhibition, hits mostly inhibitors; 310,000 compounds, 5.9% hits; note: % is set by controls: 0 for no effect and ±100 for the full control effect
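Firefly luciferase activity from engineered P. falciparum reports growth; inhibitors lower the luminescent signal. Cultures contained 2% hematocrit erythrocytes at 0.1% final parasitemia.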
HCV inhibitor: qHTS Assay for Inhibitors of Hepatitis C Virus (HCV). 340,000 compounds, 3.4% hits. Huh7.5.1 HCVcc-Cre infection, luciferase reporter, 44 h. Potency, µM (doses to about 41.8 µM), for inactives: at the highest dose activity change, negative = inhibition, actives largely listed as inhibitors; note: % is set by controls: 0 for no effect and ±100 for the full control effect
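Antiviral activity was scored by luciferase reporter output from cells infected with HCVcc-Cre (~0.5 moi) in presence of compound, 44 h infection period, cells seeded 1,000/well 4 h prior.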
Pf growth 96h: Primary qHTS for delayed death inhibitors of the malarial parasite plastid, 96 hour incubation; P. falciparum luciferase reporter growth, 96 h; Potency, µM (highest dose often 28.7 µM), inactives show at the highest dose activity change, negative = inhibition, most hits filed as inhibitors; 320,000 compounds, 6.9% hits; note: % is set by controls: 0 for no effect and ±100 for the full control effect
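96 h incubation, 37 C, 5% CO2, of luciferase-reporter P. falciparum-infected RBCs (2% hematocrit, 0.05% parasitemia final) with test compounds; endpoint luminescence.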
NS1 inh: qHTS Assay for Inhibitors of Influenza NS1 Protein Function; Potency, µM (doses to about 46.1 µM), for the others: at the top dose activity, positive = more growth; 270,000 compounds, 0.4% hits; AID 2326, 2010; calls by dose curve; note: actives are rising curves; nearly all actives have a fitted effect of over 50% in size
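Recovery from NS1-induced slow growth read by OD600 in budding yeast switched to galactose assay medium (pH 6.0, -URA) at 1:100 dilution. Compound 23 nl per well; the matching strain lacking NS1 serves as control.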
VACV Venus inh: qHTS for Stage-Specific Inhibitors of Vaccinia Orthopoxvirus: Venus Reporter Primary qHTS; 330,000 compounds, 0.46% hits; Vaccinia virus Venus reporter expression, fluorescence; Potency, µM (series often up to 36.5 µM), without a hit: top-dose activity change, negative = inhibition, actives largely listed as inhibitors; calls by dose curve; tested in A549 cells; note: % is set by controls: 0 for no effect and ±100 for the full control effect; nearly all actives have a fitted effect of over 30% in size
Vaccinia mCherry: qHTS for Stage-Specific Inhibitors of Vaccinia Orthopoxvirus: mCherry Reporter Primary qHTS | Vaccinia virus mCherry reporter infection, fluorescence | Potency, µM (titrated, usually from 36.5 µM), for the others: at the highest dose activity change, negative = inhibition, usual class: inhibitors | 310,000 compounds, 0.63% hits; calls by dose curve; tested in A549 cells; note: % is set by controls: 0 for no effect and ±100 for the full control effect; nearly all actives have a fitted effect of over 35% in size
* = called active by the depositor; i = inactive; ? = inconclusive; nt = no result given; ! = not confirmed by another sample; [ ] = dose if it differs, or a comment. A selection: hits, their analogues and other compounds. The true share with any hit is near 11%. Unless noted, calls come from the whole dose curve; as a rule, active = well fitted inhibition curve with a large enough effect; inconclusive = small, poorly fitted or top-dose-only effect, or another doubt; inactive = no such curve, though single readings can be large or run the other way. Potency is the fitted concentration of half-maximal effect.

SMILES	Pf growth 48h	HCV inhibitor	Pf growth 96h	NS1 inh	VACV Venus inh	Vaccinia mCherry
Cc1ccc2nc(N3CCC(C(=O)NC4CCCCC4)CC3)sc2c1	-15%	?	?	-20%	10%[7.34 µM]	-2%[7.34 µM]
COc1ccc(C(=O)N2CCCCCC2)cc1OC1CCN(C(C)C)CC1	9%	-19%	?	-1%	-18%	-23%
CN1CCC(N(C)S(=O)(=O)c2ccc(NC(=O)COc3cccc(C(F)(F)F)c3)cc2)CC1	?	?	13µM*	nt	-27%	?
COc1cc(CN2CCC(CO)(CCOc3ccccc3)CC2)cc(OC)c1	12µM*	-22%	12µM*	-4%	nt	nt
COC(=O)[C@@]1(Cc2ccc(F)cc2)[C@H]2c3cc(C(=O)N(C)C)n(Cc4ccc(S(C)(=O)=O)cc4)c3C[C@H]2CN1C(=O)c1ccccc1	nt	nt	nt	nt	-14%	-16%
CCN(CC)c1nc(SCCOC(=O)Nc2ccccc2)nc(N(CC)CC)n1	?	?	10µM*	-3%	-18%	-16%
COc1ccc(NS(=O)(=O)c2cc(NC(=O)CC3CCCC3)ccc2N2CCOCC2)cc1	?	?	?	nt	-15%	-24%
Cc1ccc(NC2=NCC(=O)N2C2CCCC2)cc1C	13%	-6%	?	2%	-8%	?
O=C(NNc1c2ccccc2nc2ccccc12)C12CC3CC(CC(C3)C1)C2	?	8%	13µM*	3%	-3%	-23%
CC(C)CCNC(=O)Nc1ccc2c(c1)N(C)C(=O)c1ccccc1S2	nt	nt	nt	nt	-16%	-24%
CCN1CCN(Cc2ccc(NC(=O)c3ccc(C)c(NC(=O)c4cccc(-c5cn[nH]c(=O)c5)c4)c3)cc2C(F)(F)F)CC1	1.7µM*	?	1.5µM*	-8%	7.1µM*	?
Cc1ccc2c(ccc[n+]2CC(=O)c2ccccc2)c1	15µM*	10%	-5%	-9%	-8%	?
O=C(CCN1CCCCO1)N1CCCC(Nc2ccc(F)cc2)C1 (configuration not stated)	-15%	nt	12µM*	8%	-13%	i
Cc1ccc(Cl)cc1NC(=O)CN1C(=O)COc2ccc(S(=O)(=O)N3CCCCCC3)cc21	nt	nt	nt	nt	-9%	-11%
Cc1c(NC(=O)c2ccccc2)c(=O)n(-c2ccccc2)n1C	25%	14%	10µM*	3%	7%	nt
CCCCOc1ccc(C(=O)OC2CC(C)N(C)CC2C)cc1 (configuration not stated)	?	4.5µM*	nt	-2%	-17%	-23%
Cc1cc(NC(=O)C2C3C(=O)N(c4cccnc4)C(C(=O)NC(C)(C)C)C34C=CC2(C)O4)no1 (configuration not stated)	-11%	30%	13µM*	4%	-1%	8%
Cc1ccc(S(=O)(=O)n2ccc(-c3ccc(OCc4c(F)cccc4Cl)cc3)n2)cc1	9.3µM*	?	-109%	3%	nt	nt
C=CCNC(=O)CN(c1ccc(OC)cc1OC)S(C)(=O)=O	-2%	7%	nt	1%	-9%	-3%
COc1ccc(Cn2c(=O)[nH]c3cc(C(=O)N4CCN(c5ccc(OC)cc5)CC4)ccc3c2=O)cc1	-26%	?	24%	4%	-2%	-10%
O=C(COC(=O)c1ccc([N+](=O)[O-])o1)Nc1ccc(N2CCOCC2)cc1	nt	3%	nt	nt	nt	nt
CCc1nc(NCc2ccccc2)c(C#N)c2c1CCCC2	10µM*	1%	?	-5%	nt	nt
COc1ccc2c(c1)c(C(C)=O)c(C)n2CCc1ccccc1	-7%	?	-8%	-3%	nt	nt
CCN(CCNC(=O)c1ccc(CSc2nc3ccncc3[nH]2)cc1)c1ccccc1	10µM*	?	-24%	-2%	-11%	-12%
Cc1ccccc1-c1nc(CN2CCC(C(=O)O)CC2)c(C)o1	nt	9%	?	-3%	-12%	-14%
SMILES	Pf growth 48h	HCV inhibitor	Pf growth 96h	NS1 inh	VACV Venus inh	Vaccinia mCherry
Cc1ccccc1-c1nc(CS(=O)(=O)CC(=O)N(C)C2CCCCC2)c(C)o1	-1%	11µM*!	-26%	-30%	?	?
O=C(COC(=O)c1ccc(O)cc1)Nc1cc(S(=O)(=O)N2CCCCCC2)ccc1Cl	nt	nt	nt	nt	-20%	?
CCNc1nc(ON=C(C)C)nc(N(C)C)n1	8.3µM*	16%	?	-2%	-13%	-2%
CC(C)C(=O)NCC1CCC2(CCN(Cc3ccc(-c4cccc(Cl)c4)o3)CC2)O1 (configuration not stated)	nt	nt	nt	nt	-5%	i
CC(C)(C)c1ccc(Cn2nnc3c(=O)[nH]c(C4CCN(C(=O)Cc5cccs5)CC4)nc32)cc1	5.9µM*	-21%	nt	8%	nt	nt
CC(=O)Nc1ccc(NC(=O)COC(=O)[C@@H](NC(=O)c2ccc(F)cc2)C(C)C)cc1	1%	6%	10%	-3%	-2%	-6%
Cc1cccc(-n2c(CNC(=O)c3ccc(S(=O)(=O)N(C)C)cc3)nnc2SCC(=O)Nc2ccc(F)cc2)c1	12µM*	-7%	?	-19%	-17%	-7%
COc1ccc(C2=C(Nc3ccc(C)cc3)c3ccccc3C2=O)cc1	0.83µM*	-25%	-15%	11%	-4%	-27%
CC1CN(C(=O)c2cc3cc(Br)ccc3[nH]2)CC(C)O1 (configuration not stated)	12µM*	3%	?	-1%	-27%	-12%
COc1cc(C(Nc2ccc(S(=O)(=O)N3CCC(C)CC3)cc2)C(=O)NCC2CCCO2)cc(OC)c1OC (configuration not stated)	13µM*	-17%	?	3%	-25%	-16%
C[n+]1c(/C=C/c2ccc(O)cc2)ccc2ccccc21	?	?	2.3µM*	-3%	5%	i
CCCOc1ccc(N2C(=O)CC(SC(=NC)Nc3ccc(F)cc3)C2=O)cc1 (configuration not stated)	4%	6%	nt	2%	0%	-6%
CN(C)S(=O)(=O)c1ccc(NC(=O)c2cccnc2)cc1	nt	14%	-35%	14%	4%	-9%
CC(C)CCC(CCNCc1ccccn1)c1ccc2c(c1)OCO2 (configuration not stated)	?	-17%	10µM*	2%	nt	nt
Nc1nc(CSc2n[nH]c(-c3ccccc3)n2)nc(Nc2ccccc2)n1	-1%	3.2µM*	?	-22%	-28%	?
O=C(NCCN1CCCCCC1)c1ccc(N2CCCC2=O)cc1	18%	?	18%	1%	-5%	-19%
